Source: PubChem (several laboratories)
hgDAF12 agonist: agonists of H. glycines DAF-12 nuclear receptor; HEK293 GAL4-hgDAF12 UAS-luciferase reporter, agonist luminescence; normalized to butyrate control; activation, % at 6.8 µM; 370,000 compounds, 1.8% hits;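 active means activation above a cutoff set at the mean of all screened compounds plus 3 SD, cut at about 10% in these data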
ssDAF-12 act: activates DAF-12 receptor from parasite S. stercoralis | HEK293 ssDAF-12/GRIP1 lit1-tk-luc reporter, luminescence; % of 3 µM dafachronic acid response | activation, % at 6.8 µM | 370,000 compounds, 1% hits;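 active means activation above the mean over all tested compounds plus 3 SD, cut at about 0.9% in these data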
Rev-erbA mod: modulators of human Rev-erb alpha DNA binding | P20393 | Rev-erbα–FITC-DNA binding, fluorescence polarization, 90 min | activity, % at 10 µM | 370,000 compounds, 0.79% hits | AID 1259318;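 active means activity above about 14%, limit read from the data; passing the limit was not always enough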
DAX1 inh-1: inhibitors of DAX1 repression of SF-1 activated StAR promoter; HEK293T StAR-luciferase reporter, SF-1/DAX-1 repression relief; inhibition, % at 6.8 µM; 370,000 compounds, 1.1% hits;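 active means inhibition above the mean over all tested compounds plus 3 SD, cut at about 3.6% in these data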;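 further: higher inhibition means more luminescence from relief of DAX-1 repression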
DAX1 inh-2: inhibitors of human orphan nuclear receptor DAX1 (NR0B1) | P51843 | HEK293 Gal4-DAX1 luciferase reporter, luminescence | inhibition, % at 6.75 µM | 340,000 compounds, 0.99% hits | AID 504766;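 active means inhibition above the mean over all tested compounds plus 3 SD, cut at about 4.2% in these data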;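 further: inhibition shows as a rise in luminescence from relieved DAX1 repression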
Target sequence (P51843 207-470 limits assumed): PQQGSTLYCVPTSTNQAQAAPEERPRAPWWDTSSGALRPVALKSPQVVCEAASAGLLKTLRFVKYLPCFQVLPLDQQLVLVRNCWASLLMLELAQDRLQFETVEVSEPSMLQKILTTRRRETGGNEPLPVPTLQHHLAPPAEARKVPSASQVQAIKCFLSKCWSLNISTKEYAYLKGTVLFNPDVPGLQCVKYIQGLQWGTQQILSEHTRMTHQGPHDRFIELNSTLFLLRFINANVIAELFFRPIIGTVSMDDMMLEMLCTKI
hcDAF-12 act: activators of H. contortus DAF-12 nuclear receptor; HEK293 hcDAF-12 lit1-tk-luc reporter, luminescence; 0% DMSO, 100% Δ7-dafachronic acid; activation, % at 6.8 µM; 370,000 compounds, 1.4% hits; AID 652067;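 active means activation above the mean of all tested compounds plus 3 SD, cut at about 5.5% in these data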
Of the large screens only hits and unclear results are named; the others gave an inactive call. Shown are actives, neighbours in structure and some others; about 4.8% of the full set was active somewhere.

O=C(NCCNCc1cccc(Cl)c1)c1ccco1	ssDAF-12 act 1.1
N#Cc1ccc(NC(=O)OC2CC3CC2[C@H]2CCCCN2C3)cc1 (stereo not given in full)	none (no result: DAX1 inh-2)
O=C(Nc1ccccc1)OCCN1C(=O)CCC12CCC(c1ccc(Cl)cc1)CC2 (stereo not given)	none (no result: DAX1 inh-2)
O=S1(=O)c2ccccc2-c2c(nnn2CC2CCCCC2)CN1C1CC1	none (no result: DAX1 inh-2)
CCN(CC)C(=O)CC[C@H]1CC[C@]2(CCCN(C(=O)c3ccc4ccccc4n3)C2)O1	none (no result: DAX1 inh-2)
C[C@H]1COc2cc(Br)ccc2S(=O)(=O)N1Cc1cn(Cc2ccco2)nn1	none (no result: DAX1 inh-2)
CC(=O)Nc1ccc(NC(=O)c2cc(-c3ccc(F)cc3C)n[nH]2)cc1	hgDAF12 agonist 13, DAX1 inh-1 4.1 (no result: DAX1 inh-2)
OCCNc1nc(Nc2ccc(O)cc2)nc2ccccc12	DAX1 inh-2 5.8
CS(=O)(=O)NNC(=O)c1csc(Cc2c(Cl)sc3ccc(Cl)cc23)n1	DAX1 inh-2 4.6
O=C(Nc1ccncc1)c1ccc2c(c1)OCCO2	none
COCCNC(=S)N1CCN(c2nc(-c3cccc(OC)c3)cs2)CC1	DAX1 inh-2 4.3
COc1cc(OC)cc(C(C)c2ccc(-c3ccccc3)cc2)c1 (stereo not given)	none (no result: DAX1 inh-1, DAX1 inh-2)
CCOC(=O)c1[nH]c2c(c1-c1ccccc1)C(=O)CC(c1ccccc1)C2 (stereo not given)	DAX1 inh-2 6.6
COC(=O)[C@]12CCCCC=C1N(CCc1ccc(OC)c(OC)c1)C(=O)[C@H](CC(=O)NCCc1ccccc1OC)C2	none (no result: DAX1 inh-2)
O=C(O)c1ccc(-n2ncc3c2/C(=C/c2cccc([N+](=O)[O-])c2)CC3)cc1	ssDAF-12 act 0.9
CC(C)CN1C(=O)C[C@@]2(C(=O)N(C)c3ccc(NC(=O)c4cc(F)ccc4F)cc32)C1c1ccccc1 (stereo not given in full)	none (no result: DAX1 inh-2)
CCCc1cc(=O)[nH]c(SCc2nc3ccccc3s2)n1	hcDAF-12 act 6.0
Cc1cc(Oc2nc3c(C)cccn3c(=O)c2/C=C(\C#N)S(=O)(=O)c2ccccc2)ccc1Cl	hcDAF-12 act 6.2
CCOC(=O)c1c(C)[nH]c(C(=O)OCc2ccc([N+](=O)[O-])cc2)c1C	none
COc1ccc(-c2nc(-c3ccccn3)no2)cc1	none
O=C(NCc1ccncc1)c1cncc(Br)c1	DAX1 inh-2 4.4
COc1ccccc1CNC(=O)CSc1ccccc1	hgDAF12 agonist 11
COc1cccc(NC(=O)CSc2nnc(-c3ccc(C)cc3)o2)c1	hgDAF12 agonist 11, DAX1 inh-1 6.5, DAX1 inh-2 6.1
CCC(c1nnnn1-c1ccc2c(c1)OCCO2)N1CCN(C)CC1 (stereo not given)	none (no result: DAX1 inh-2)
O=C(N/N=C/c1ccc(OCC(=O)N2CCCCC2)cc1)c1ccccc1O	ssDAF-12 act 1.7
CC(C)c1ccccc1NC(=O)COC(=O)COc1ccccc1[N+](=O)[O-]	ssDAF-12 act 1.9
CC(C)C1C(C#N)=C(N)Oc2n[nH]c(-c3ccccc3)c21 (stereo not given)	none
CCOC(=O)[C@]12CCCCC/C=C\1N(Cc1ccc(OC)cc1)C(=O)[C@H]2CC(=O)N1CCCC1	none (no result: DAX1 inh-2)
COC(=O)[C@@H](Cc1c[nH]c2ccccc12)NCc1cccc(B(O)O)c1	hcDAF-12 act 5.8
CCN1CCN(c2ccc(S(=O)(=O)N3CCOCC3)cc2NC(=O)c2ccc(C)cc2C)CC1	DAX1 inh-1 3.9
COc1ccc(CNc2c(C(=O)O)cnc3c2cnn3C)cc1	none
Cc1ccc(-c2nc(C)c(C(=O)O)s2)cc1	hgDAF12 agonist 10.8
Cn1nc(C(=O)OCC(=O)Nc2ccccc2[N+](=O)[O-])c2ccccc2c1=O	ssDAF-12 act 1.0
O=C(Nc1ccccc1C(=O)NCCc1ccccc1)c1ccco1	hgDAF12 agonist 10.6
O=C(NCCc1ccccc1)c1ccc(NS(=O)(=O)c2ccc3[nH]c(=O)[nH]c3c2)cc1	DAX1 inh-1 3.8
COCCn1c(SCC(=O)Nc2ccc(F)cc2)nc2c(oc3ccccc32)c1=O	none
O=C(c1cc(-c2ccccc2O)on1)N1CCOCC1	none
S=C(Nc1ccc(I)cc1)OC1CCC12CCC(c1ccccc1)CC2 (stereo not given)	none (no result: DAX1 inh-2)
COC(=O)c1cc2c(c3c4cc(OC)ccc4n(C(=O)c4ccccc4)c13)C(=O)N(Cc1ccco1)C2	none (no result: DAX1 inh-2)
CC1Sc2ccc(C(=O)Nc3ccccc3OC(F)F)cc2NC1=O (stereo not given)	DAX1 inh-1 4.3
O=C(O)c1cc(-c2cc3ccccc3o2)nn1-c1ccccc1	ssDAF-12 act 2.5, hcDAF-12 act 5.8
Cc1ccc2c(nc3s/c(=C/c4cccs4)c(=O)n32)c1C	hcDAF-12 act 6.2
COc1cc(C(=O)Nc2c(C(=O)O)[nH]c3ccccc23)cc(OC)c1OC	hcDAF-12 act 6.1
CCc1ccc(-c2csc(-c3c[nH]c4ccccc34)n2)cc1	hcDAF-12 act 6.2
Cc1cc(N2CCN(CC(C)(C)O)C[C@H]2C)ccc1N1CCN(Cc2ccccc2)[C@@H](C)C1	none (no result: DAX1 inh-2)
CCC(CO)Nc1cccc2c1S(=O)(=O)N(Cc1cn(Cc3ccc(F)cc3)nn1)Cc1ccccc1O2 (stereo not given)	none (no result: DAX1 inh-2)
Cc1ccc(-n2nc3c(n2)/C(=N/O)CC/C3=N\O)cc1	hgDAF12 agonist 12, DAX1 inh-1 4.4
O=C(CCN1CCCC1)Nc1cccc(Br)c1	none
O=C1c2oc3ccccc3c(=O)c2C(c2ccc(O)cc2)N1c1nccs1 (stereo not given)	DAX1 inh-2 6.1
CCN(CC)c1ccc(/C=N/NC(=O)OC(C)(C)C)cc1	DAX1 inh-2 4.9
CC1=CC(C)(C)N=C(NC#N)N1	ssDAF-12 act 1.0
Nc1[nH]c(C(=O)c2ccc(Cl)cc2)c(-c2ccc(Br)cc2)c1C(=O)c1c[nH]c2ccc(F)cc12	none (no result: DAX1 inh-2)
CCN(CC)c1ccc(/C=N\NC(N)=O)cc1	none
CC1=C(C(=O)OCC2CCCO2)C(c2coc3ccccc3c2=O)C2=C(CCCC2=O)N1 (stereo not given)	DAX1 inh-2 4.2
COc1cc(/C=N/NC(=O)c2ccccc2O)ccc1OCC(=O)Nc1ccccc1	none
O=C(N/N=C/c1ccccc1O)c1cccc(C(F)(F)F)c1	none
O=[N+]([O-])c1ccc(/C=C/C2=NN(c3ccccc3)C(c3ccco3)C2)cc1 (stereo not given)	none
O=C(Nc1ccc2c(c1)OCO2)NC1CCN(S(=O)(=O)c2ccc(F)cc2)CC1	none (no result: DAX1 inh-2)
